PubChem BioAssay (EPA / NIEHS)
“And” between values parts separate entries of the source, which are not always exact repeats. Equal values may be shown once. Where a structure was tested more than once in an assay, its records may differ in their call. The source made the active and inactive calls. How the source made its calls: active means hit-call score of the fitted dose curve at least 0.9, where 1 is the maximum; inactive means score below 0.9.

Legend:
Details in all cases: mRNA level, 48 h; actives raise or lower the signal
[1] = read-out: Fatty Acid-Binding Protein 1 (FABP1), FABP1 (gene 2168); test: LTEA_HepaRG_FABP1: Life Technologies and Expression Analysis (LTEA) Assay for Fatty Acid-Binding Protein 1 (FABP1) using HepaRG (AID 2283494)
Method in brief: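 HepaRG, 48 h post-plating switched to serum-free induction medium, then dosed 48 h (duplicate, 8 pts, ≤100 uM, 0.5% DMSO). RNA → Fluidigm TaqMan qRT-PCR, FABP1 normed to ACTB/GAPDH/POLR2A. Bidirectional curve fit vs DMSO.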

[2] = read-out: Cytochrome P450 4A22 (Homo sapiens) (UniProt Q5TCH4); test: LTEA_HepaRG_CYP4A22: Life Technologies and Expression Analysis (LTEA) Assay for Cytochrome P450 4A22 (CYP4A22) using HepaRG (AID 2283495)
Method in brief: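 Differentiated HepaRG cells in serum-free induction medium exposed 48 h in duplicate to eight half-log concentrations up to 100 uM in 0.5% DMSO. CYP4A22 mRNA quantified by TaqMan qRT-PCR, normalized to ACTB, GAPDH and POLR2A; bidirectional fit versus DMSO.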

[3] = read-out: Cytochrome P450 7A1 (Homo sapiens) (UniProt P22680); test: LTEA_HepaRG_CYP7A1: Life Technologies and Expression Analysis (LTEA) Assay for Cytochrome P450 7A1 (CYP7A1) using HepaRG (AID 2283496)
Method in brief: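 Gene expression endpoint in human HepaRG liver cells treated for 48 h with test chemicals (up to 100 uM, 0.5% DMSO). Values come from bidirectional concentration-response fitting versus DMSO.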

[4] = read-out: Glutathione S-Transferase (GSTA2), GSTA2 (gene 2939); test: LTEA_HepaRG_GSTA2: Life Technologies and Expression Analysis (LTEA) Assay for Glutathione S-Transferase (GSTA2) using HepaRG (AID 2283497)
Method in brief: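 HepaRG, 48 h dosing, 8-pt half-log CRC from 100 uM, 0.5% DMSO vehicle, n=2; RNA → Fluidigm TaqMan qRT-PCR; GSTA2 vs ACTB/GAPDH/POLR2A; gain/loss fit vs DMSO.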

[5] = read-out: Glutamate-cysteine ligase catalytic (GCLC), GCLC (gene 2729); test: LTEA_HepaRG_GCLC: Life Technologies and Expression Analysis (LTEA) Assay for Glutamate-cysteine ligase catalytic (GCLC) using HepaRG (AID 2283498)
Method in brief: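 Read-out is GCLC transcript level by Fluidigm-based TaqMan qRT-PCR, normalized to three housekeeping genes and fitted in both directions relative to 0.5% DMSO. Human HepaRG cells received chemicals for 48 h, up to 100 uM.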

[6] = read-out: growth arrest and DNA damage 45 (GADD45G), GADD45G (gene 10912); test: LTEA_HepaRG_GADD45G: Life Technologies and Expression Analysis (LTEA) Assay for growth arrest and DNA damage 45 (GADD45G) using HepaRG (AID 2283499)
Method in brief: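 Differentiated human HepaRG cells, 48 h post-plating, exposed 48 h in serum-free induction medium to 8 half-log concentrations (top 100 uM, 0.5% DMSO) in duplicate. GADD45G mRNA measured by Fluidigm TaqMan qRT-PCR, normalized to ACTB, GAPDH, POLR2A; bidirectional fit versus DMSO.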

[7] = read-out: Glutamate-cysteine ligase regulatory (GCLM), GCLM (gene 2730); test: LTEA_HepaRG_GCLM: Life Technologies and Expression Analysis (LTEA) Assay for Glutamate-cysteine ligase regulatory (GCLM) using HepaRG (AID 2283500)
Method in brief: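 Human liver HepaRG cultures receive test chemicals for 48 hours at up to 100 uM in 0.5% DMSO. GCLM expression is measured by qRT-PCR and analysed for increases or decreases against vehicle.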

[8] = read-out: Glutathione S-transferase M3 (GSTM3), GSTM3 (gene 2947); test: LTEA_HepaRG_GSTM3: Life Technologies and Expression Analysis (LTEA) Assay for Glutathione S-transferase M3 (GSTM3) using HepaRG (AID 2283501)
Method in brief: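 Differentiated human HepaRG cells were exposed in duplicate for 48 h in serum-free induction medium, 8 points from 100 uM top in half-log steps, 0.5% DMSO. GSTM3 mRNA was measured by TaqMan qRT-PCR, normalized to ACTB, GAPDH and POLR2A; bidirectional fit versus DMSO.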

[9] = read-out: Heat shock 70 kDa protein 1 (HSPA1A), gene 3303; test: LTEA_HepaRG_HSPA1A: Life Technologies and Expression Analysis (LTEA) Assay for Heat shock 70 kDa protein 1 (HSPA1A) using HepaRG (AID 2283502)
Method in brief: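 HSPA1A induction in human HepaRG liver cells is measured after 48 h of chemical treatment (100 uM maximum, 0.5% DMSO vehicle). Expression comes from qRT-PCR normalized to endogenous controls.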

[10] = read-out: 3-Hydroxy-3-Methylglutaryl-CoA Synthase 2 (HMGCS2), HMGCS2 (gene 3158); test: LTEA_HepaRG_HMGCS2: Life Technologies and Expression Analysis (LTEA) Assay for 3-Hydroxy-3-Methylglutaryl-CoA Synthase 2 (HMGCS2) using HepaRG (AID 2283504)
Method in brief: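 Human HepaRG cells in serum-free induction medium were exposed in duplicate for 48 h to 8-point half-log series from 100 uM top in 0.5% DMSO. HMGCS2 mRNA measured by TaqMan qRT-PCR, normalised to ACTB, GAPDH, POLR2A; bidirectional fit versus DMSO.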

HGF (gene 3082) = test: LTEA_HepaRG_HGF: Life Technologies and Expression Analysis (LTEA) Assay for Hepatocyte Growth Facto (HGF) using HepaRG (AID 2283505)
Method in brief: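 Differentiated HepaRG cells in serum-free induction medium exposed 48 h in duplicate, 8 half-log concentrations from 100 uM in 0.5% DMSO. HGF mRNA by qRT-PCR, normalised to ACTB, GAPDH, POLR2A; bidirectional fitting.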

[11] = read-out: Insulin Like Growth Factor 1 (IGF1), IGF1 (gene 3479); test: LTEA_HepaRG_IGF1: Life Technologies and Expression Analysis (LTEA) Assay for Insulin Like Growth Factor 1 (IGF1) using HepaRG (AID 2283506)
Method in brief: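 Using human HepaRG liver cells, IGF1 transcript induction or suppression is measured 48 h after dosing across eight concentrations capped at 100 uM. Values derive from bidirectional concentration-response fitting with DMSO as baseline.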

[12] = read-out: Intercellular Adhesion Molecule 1 (ICAM1), ICAM1 (gene 3383); test: LTEA_HepaRG_ICAM1: Life Technologies and Expression Analysis (LTEA) Assay for Intercellular Adhesion Molecule 1 (ICAM1) using HepaRG (AID 2283507)
Method in brief: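 Differentiated human HepaRG cells in serum-free induction medium exposed 48 h in duplicate to 8 half-log concentrations (top 100 uM, 0.5% DMSO). ICAM1 mRNA quantified by TaqMan qRT-PCR, normalized to ACTB, GAPDH and POLR2A; bidirectional fitting versus DMSO.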

[13] = read-out: Insulin-like growth factor-binding protein 1 (IGFBP1), IGFBP1 (gene 3484); test: LTEA_HepaRG_IGFBP1: Life Technologies and Expression Analysis (LTEA) Assay for Insulin-like growth factor-binding protein 1 (IGFBP1) using HepaRG (AID 2283508)
Method in brief: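 HepaRG cells, plated 48 h then switched to serum-free induction medium, exposed in duplicate for 48 h to 8-point half-log series from 100 uM in 0.5% DMSO. mRNA measured by qRT-PCR, normalized to ACTB/GAPDH/POLR2A; bidirectional fit versus DMSO.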

[14] = read-out: Interleukin 6 (IL6), IL6 (gene 3569); test: LTEA_HepaRG_IL6: Life Technologies and Expression Analysis (LTEA) Assay for Interleukin 6 (IL6) using HepaRG (AID 2283509)
Method in brief: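 HepaRG, ~100,000 cells/well, 48 h pre-culture; serum-free induction medium; cmpd 8-pt half-log from 100 uM, 0.5% DMSO, duplicate, 48 h. Lysis in RLT, TaqMan qRT-PCR; gain or loss vs DMSO.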

[15] = read-out: Interleukin 6 Receptor (IL6R), IL6R (gene 3570); test: LTEA_HepaRG_IL6R: Life Technologies and Expression Analysis (LTEA) Assay for Interleukin 6 Receptor (IL6R) using HepaRG (AID 2283510);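 on AC50: TaqMan qRT-PCR signal normalized to ACTB GAPDH and POLR2A housekeeping genes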
Method in brief: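 Concentration-response in human liver HepaRG cells: eight concentrations from 100 uM downward by half-logs, 48 h exposure, 0.5% DMSO vehicle. IL6R mRNA change measured by qRT-PCR and fitted in both directions relative to vehicle.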

[16] = read-out: Potassium channel subfamily K member 1 (KCNK1), KCNK1 (gene 3775); test: LTEA_HepaRG_KCNK1: Life Technologies and Expression Analysis (LTEA) Assay for Potassium channel subfamily K member 1 (KCNK1) using HepaRG (AID 2283511)
Method in brief: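 Gain or loss of KCNK1 mRNA is the read-out, quantified by qRT-PCR against three housekeeping genes after 48 h chemical treatment of human HepaRG liver cells. Concentrations ran from 100 uM downward in half-log steps, vehicle 0.5% DMSO.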

[17] = read-out: Keratin 19 (KRT19), KRT19 (gene 3880); test: LTEA_HepaRG_KRT19: Life Technologies and Expression Analysis (LTEA) Assay for Keratin 19 (KRT19) using HepaRG (AID 2283512)
Method in brief: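 Differentiated HepaRG cells in serum-free induction medium, exposed 48 h in duplicate to 8 half-log concentrations up to 100 uM in 0.5% DMSO. KRT19 mRNA by qRT-PCR, normalized to ACTB, GAPDH, POLR2A; bidirectional fit vs DMSO.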

[18] = read-out: JUN Transcription Factor, JUN (gene 3725); test: LTEA_HepaRG_JUN: Life Technologies and Expression Analysis (LTEA) Assay for JUN Transcription Factor using HepaRG (AID 2283513)
Method in brief: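 Human HepaRG liver cells receive test chemicals in 0.5% DMSO for 48 h across an eight-point range topping at 100 uM. Expression changes in JUN are scored in both directions against the DMSO vehicle.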

Measured: AC50

N#Cc1cc(Br)c(O)c(Br)c1
active: [1] 13 µM | [2] 25 µM | [3] 19.1 µM | [4] 22 µM | [5] 10.3 µM | [6] 71.4 µM | [7] 1.34 µM | [8] 10.7 µM | [9] 10.6 µM | [10] 33.3 µM | HGF (gene 3082) 23.9 µM | [11] 17.4 µM | [12] 69.9 µM | [13] 19.3 µM | [14] 34.5 µM | [15] 19.4 µM | [17] 25.6 µM | [18] 24.2 µM
inactive: [16]

CCCN(CCC)c1c([N+](=O)[O-])cc(S(N)(=O)=O)cc1[N+](=O)[O-]
inactive: [5] | [6] | [7] | [8] | [10] | HGF (gene 3082) | [11] | [12] | [15] | [16] | [17]
active: [1] 93.5 µM and 35.6 µM and 34.9 µM | [4] 91 µM and 68.4 µM and 83.1 µM | [5] 70.9 µM and 83.9 µM | [7] 92 µM | [9] 70.7 µM and 75.6 µM and 50 µM | [10] 54.1 µM and 73.4 µM | [11] 93.4 µM | [12] 94.8 µM and 85.4 µM | [13] 92.9 µM and 36.6 µM and 78.9 µM | [14] 93.1 µM and 85.4 µM and 91 µM | [15] 68.4 µM and 70 µM | [16] 93.5 µM | [17] 93.8 µM and 72.5 µM | [18] 94.2 µM and 79.3 µM and 74.8 µM

Cc1cc(Cl)ccc1OCC(=O)O
active: [3] 24.9 µM
inactive: [1] | [2] | [4] | [5] | [6] | [7] | [8] | [9] | [10] | HGF (gene 3082) | [11] | [12] | [13] | [14] | [15] | [16] | [17] | [18]

CC1COC(Cn2cncn2)(c2ccc(Oc3ccc(Cl)cc3)cc2Cl)O1 (stereo unspecified)
inactive: [5] | [7] | [8] | HGF (gene 3082) | [15]
active: [1] 23.3 µM | [2] 15.5 µM | [3] 13.8 µM | [4] 19.7 µM | [6] 12.2 µM | [9] 87.2 µM | [10] 11.7 µM | [11] 12.1 µM | [12] 26.2 µM | [13] 19 µM | [14] 31.9 µM | [16] 33.1 µM | [17] 12.9 µM | [18] 62.4 µM

Oc1ccccc1-c1ccccc1
inactive: [1] | [2] | [3] | [4] | [5] | [6] | [7] | [8] | [9] | [10] | HGF (gene 3082) | [11] | [12] | [13] | [14] | [15] | [16] | [17] | [18]
